# Assay outcomes: PubChem, Sanford-Burnham Center for Chemical Genomics
# In the library only some 31% were active in any assay of this set; here they are far more common.
# CYP2C9 activ: CYP2C9 (human) activation | hit rate 1.4% among 96,000 | P11712 | activation factor at 5 µM | recombinant CYP2C9, luciferin-H conversion, luminescence; hits give high values; factor 1 = untreated enzyme, 0 = blocked;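 active = activation factor of 2 or more for CYP2C9 at a 5 µM dose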;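 note: 0 = sulfaphenazole-blocked wells and 1 = vehicle-only wells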
# Target sequence (P11712 whole entry, looked up): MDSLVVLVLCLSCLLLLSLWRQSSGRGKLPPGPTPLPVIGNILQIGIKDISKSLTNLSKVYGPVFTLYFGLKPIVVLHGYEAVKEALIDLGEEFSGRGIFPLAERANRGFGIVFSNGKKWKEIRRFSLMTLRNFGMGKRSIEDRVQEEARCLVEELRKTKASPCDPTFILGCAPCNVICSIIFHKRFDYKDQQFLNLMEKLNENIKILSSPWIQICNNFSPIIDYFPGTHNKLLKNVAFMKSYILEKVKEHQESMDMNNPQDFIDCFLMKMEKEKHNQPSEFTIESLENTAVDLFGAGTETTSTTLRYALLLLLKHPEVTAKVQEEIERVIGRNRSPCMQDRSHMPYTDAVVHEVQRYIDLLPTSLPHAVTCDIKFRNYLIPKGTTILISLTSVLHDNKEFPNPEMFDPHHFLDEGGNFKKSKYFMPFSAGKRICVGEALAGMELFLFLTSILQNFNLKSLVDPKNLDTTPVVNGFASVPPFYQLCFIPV
# CYP2C19 act: cytochrome P450 2C19 (human) activation; recombinant CYP2C19, luciferin-H EGE luminescence; hits give high values; 0 = fully inhibited enzyme, 1 = untreated enzyme; AID 1025; 96,000 tested, under 10 active; activation factor at 5 µM;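 active = activation factor of at least 2 at 5 µM in the primary screen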;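 note: 0 = wells with 2.5 mM tranylcypromine and 1 = vehicle-only wells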
# CYP2C19 inhib: human CYP2C19 inhibition. P33261. CYP2C19 Supersomes, luciferin-H EGE luminescence, 30 min. inhibition, % at 5 µM. hit rate 21% among 96,000;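 active = CYP2C19 inhibition above a set limit at 5 µM in the primary screen, cut at about 50% in these data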;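 note: plate controls were negative control wells for no effect and 2.5 mM tranylcypromine positive control for full effect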
# CYP2C9 inh: blocks human cytochrome P450 2C9; hit rate 20% among 96,000; CYP2C9 Supersomes, luciferin-H conversion, luminescence; inhibition, % at 5 µM;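 active = blocking of liver enzyme CYP2C9 beyond about 50% at 5 µM, limit read from the data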
# PLAP act: activates human placental alkaline phosphatase; P05187; purified PLAP enzyme, luminescent substrate read-out; hits give high values; activation fold at 20 µM; hit rate 1.2% among 96,000; AID 696; in the data active = activation fold above about 2
# The depositor's hits bear a star.
SMILES,CYP2C9 activ,CYP2C19 act,CYP2C19 inhib,CYP2C9 inh,PLAP act
COC(=O)CSC1=C(C#N)C(=O)NC(c2ccccc2)S1 (stereo not given),0.1,0.4,58.0*,92.5*,1.6
CN1CCNC(=O)C1CC(=O)O (stereo not given),1.1,1.2,-16.9,-8.4,1
COCCOc1nc2c(c(=O)n(C)c(=O)n2C)n1Cc1cccc(OC)c1,0.6,0.9,12.0,36.3,1
Cc1ccc(N(C(=O)c2cccs2)C2C=CS(=O)(=O)C2)cc1 (stereo not given),1,0.8,15.6,-2.8,0.9
CCOC(=O)c1c(C)nc2ccccc2c1C,0.9,0.6,37.0,5.0,1.1
COc1ccc(-c2nc(-c3cccs3)c(-c3cccs3)[nH]2)cc1O,0,0.1,87.5*,96.1*,1.2
CSCC[C@H](NC(=O)CCn1nnc2ccccc2c1=O)C(=O)O,1.2,1,-2.9,-16.1,0.9
CC1(C)Cc2c(c(N3CCOCC3)nc3sc(C(=O)N4CCCCC4)c(N)c23)CO1,0.8,1.1,-6.4,24.9,1.5
CC(=O)N1CCc2cc(NS(=O)(=O)c3cccs3)ccc21,0.1,0.4,61.6*,89.2*,1.1
COc1ccc(C(O)CNc2ccc(C)cc2)cc1 (stereo not given),0.8,0.1,92.4*,16.4,0.9
CCOC(=O)N1CCN(C(=O)CSc2nnc(-c3ccc(C(C)(C)C)cc3)o2)CC1,0.8,1,-0.5,22.5,1
COc1ccccc1CNC(=O)COc1ccccc1OC,3.4*,0,97.2*,-240.8,0.8
COc1cc(Cl)c(C)cc1NC(=O)COC(=O)c1cnc(C)cn1,0.8,0.4,57.1*,18.9,0.9
O=C(COC(=O)Cc1cn2ccsc2n1)NC12CC3CC(CC(C3)C1)C2,0.7,0.4,59.4*,34.0,0.8
C=Cn1c(N2CCOCC2)nc2c1c(=O)[nH]c(=O)n2C,1.1,1.1,-10.6,-9.5,0.8
CCOC(=O)c1[nH]c2ccc(OCC)cc2c1NC(=O)CN1CCN(c2ccccn2)CC1,0.9,0.9,11.7,5.3,1
Cc1nc(SCC(=O)NCc2ccco2)c2c(C)c(C)sc2n1,0.8,0.8,22.6,19.8,0.8
Cc1snc(S(=O)(=O)/C(C#N)=N\Nc2ccccc2)c1C#N,0.1,0.7,30.3,92.1*,1
CCOC(=O)CSc1nc(-c2ccc(OC)cc2)ns1,1,0.9,13.2,-3.5,1.2
CCOC(=O)c1ccccc1NC(=O)Cn1c(-c2nonc2N)nc2ccccc21,0.1,0.2,75.9*,92.1*,1.3
O=C(Nc1ccccc1)N1CCCC1,0.9,1.1,-7.5,13.7,1
COCCN(CCOC)c1nc(S(=O)(=O)c2ccc(C)cc2)c(Cl)s1,0.4,0.2,81.2*,55.8*,1.7
CCn1c2ccccc2c2cc(NS(=O)(=O)c3ccc(C)cc3)ccc21,0.1,0.5,54.2*,86.1*,0.9
O=C(NCc1cn2ccccc2n1)c1ccc2c(c1)OCO2,0.9,1,2.4,11.1,0.9
CC(OC(=O)c1cccs1)C(=O)NCc1ccc2c(c1)OCO2 (stereo not given),0.3,0.6,37.8,67.4*,0.9
SMILES,CYP2C9 activ,CYP2C19 act,CYP2C19 inhib,CYP2C9 inh,PLAP act
O=C(NCC1CCCO1)c1cccc(-n2cnnn2)c1 (stereo not given),1.2,1.1,-14.6,-19.5,0.8
Nn1cc(-c2ccccc2)nc1SCC(=O)N1CCN(S(=O)(=O)c2ccc(Cl)cc2)CC1,0.9,0.9,6.2,12.1,0.8
CCC(=O)N1CCCc2cc(S(=O)(=O)N3CCN(c4ncccn4)CC3)ccc21,0,0,98.2*,95.6*,1.2
COc1ccc(-c2noc(C)c2-c2ccc3ccccc3n2)c(O)c1,0.3,0,100.2*,72.0*,1.2
O=C(Nc1ccccc1C(=O)OCn1nnc2ccccc2c1=O)c1ccco1,0.7,1,-1.8,32.7,1.1
COC(=O)c1cc(Br)c(=O)n(-c2ccc(F)cc2)c1,0.9,0.1,89.2*,14.7,1
O=C(Nc1ccnc(-c2cccnc2)n1)c1ccc(Cl)cc1,0.9,0.9,6.8,14.2,0.8
O=C(COc1ccccc1Br)c1ccc(O)cc1O,0.4,0.3,65.8*,62.2*,0.9
COc1cccc(NC(=O)CSc2ncnc3c2oc2ccccc23)c1,0.9,0.9,6.2,7.4,0.8
CSc1oc(-c2ccco2)nc1S(=O)(=O)c1ccc(Br)cc1,0.7,0.7,25.5,28.1,1
CCn1c(=O)n(CC)c2cc(S(=O)(=O)N3CCC(c4ccccc4)CC3)ccc21,0.3,0.7,32.8,68.2*,0.8
O=C(NC(=S)NCc1ccccc1)C1CCCCC1,0.9,0.8,21.8,13.8,1
O=C(NCCN1CCOCC1)Nc1ccc(Cl)cc1Cl,1.1,0.9,5.5,-6.0,0.9
CCCCn1cnc2c1c(=O)[nH]c(=O)n2CCCC,0.9,0.7,31.2,14.6,1.3
CCCSC1=N/C(=C\C=C\c2ccco2)C(=O)S1,0.7,0.9,9.1,30.8,1.2
COc1cc(C(C#N)N2N=C(c3ccccc3)CC2c2ccccc2)ccc1O (stereo not given),0.4,0.7,32.9,57.6*,1.1
C/C(O)=C(\C#N)c1nc2ccccc2[nH]1,0.7,1,3.5,27.0,1
CCC(CC)NC(=O)c1cc(OC)c(OC)c(OC)c1,1,1,3.5,3.0,1
COc1ccc(C2CC(=O)c3c(C)nc(N4CCN(c5ccccc5)CC4)nc3C2)cc1 (stereo not given),0.6,0.8,21.4,42.0,1.5
COc1ccc(CNc2ccc3cn[nH]c3c2)c(OC)c1OC,0.1,0,98.2*,86.2*,2*
CCCCNC(=O)OC(C)CNC(=O)Oc1cccc(C)c1 (stereo not given),0.9,0.8,22.3,9.7,1.1
CCOC(=O)CCn1nnc(N)n1,0.7,0.9,11.3,30.7,0.8
C=CCOC(=O)C1=C(C)Nc2nnnn2C1c1cc(OC)ccc1OC (stereo not given),0.5,0.3,71.3*,51.0*,1.1
CCC(=O)Nc1nc2ccccc2n1CCN1CCOCC1,1,1,0.6,4.2,1.3
COC(=O)Sc1nc(N2CCOCC2)c2c(c1C#N)CC(C)(C)OC2,0.2,0.4,62.5*,83.0*,1.5
